Results as given in PubChem BioAssay.
Unmarked numbers belong to inactive results. Entries that show only a call come without a potency. For some of these results: Potency and affinity values are given separately. Active and inactive are the calls of the source. Unless noted, the rule behind the calls is not given here.

Key:
[1] = antimalarial activity against Dd2 strain (AID 2302;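 active = growth inhibition above 50% at the single 2 µM test dose, taken to imply half-maximal potency below 2 µM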); settings: P. falciparum Dd2 in RBCs, LDH growth readout, 72 h; at 2 µM; stronger effect = higher value
[2] = HepG2 cytotoxicity, primary screen, cytotoxicity control for P. falciparum antimalarial project, cell-based, ATP luminescence (AID 2303;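 active = inhibition above 50%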); settings: HepG2 viability, 24-48 h, at 10 µM, stronger effect = higher value
[3] = biological target: L-lactate dehydrogenase (Plasmodium falciparum (isolate CDC / Honduras)) (UniProt Q27743); assay: PfLDH activity inhibition – cell lysate, 3D7 strain, counter-screen for P. falciparum growth inhibition project (AID 2304); settings: P. falciparum 3D7 crude extract, LDH APAD/NBT absorbance; at 2 µM; stronger effect = higher value
[4] = inhibition of 3D7 malaria parasite growth – strain 3D7 (AID 2306); settings: P. falciparum 3D7 erythrocytic growth, LDH absorbance, 72 h; at 2 µM; stronger effect = higher value
[5] = biological target: Calcium-dependent protein kinase 1 (Plasmodium falciparum (isolate 3D7)) (UniProt P62344); assay: PfCDPK1 kinase inhibitors, biochemical, TCAMS library (AID 1159585; cut-off not given, nearly all actives have IC50 up to about 0.98 µM;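 note: inhibitors leave more ATP so luminescence rises with inhibition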); settings: recombinant PfCDPK1, Kinase-Glo ATP depletion luminescence
[6] = biological target: Plasmodium falciparum protein kinase 6 (PK6, PF3D7_1337100) (UniProt Q8IDW1); assay: PfPK6 kinase inhibitors, biochemical, TCAMS library (AID 1159586); settings: recombinant PfPK6, Kinase-Glo ATP depletion luminescence
[7] = biological target: Protein kinase 7 (PK7), Plasmodium falciparum 3D7 (PF3D7_0213400) (UniProt Q7YTF7); assay: inhibition of Plasmodium PK7 catalytic activity – biochemical, TCAMS antimalarial set, Kinase-Glo luminescence (AID 1159587); settings: recombinant PfPK7, Kinase-Glo ATP depletion luminescence
[8] = biological target: Calcium-dependent protein kinase 4 (Plasmodium falciparum (isolate 3D7)) (UniProt Q8IBS5); assay: PfCDPK4 kinase inhibitors, biochemical, TCAMS library (AID 1159588; cut-off not given, nearly all actives have IC50 up to about 0.91 µM); settings: recombinant PfCDPK4, Kinase-Glo ATP depletion luminescence
Sequence of Calcium-dependent protein kinase 4 (Plasmodium falciparum (isolate 3D7)) (Q8IBS5 whole entry, looked up): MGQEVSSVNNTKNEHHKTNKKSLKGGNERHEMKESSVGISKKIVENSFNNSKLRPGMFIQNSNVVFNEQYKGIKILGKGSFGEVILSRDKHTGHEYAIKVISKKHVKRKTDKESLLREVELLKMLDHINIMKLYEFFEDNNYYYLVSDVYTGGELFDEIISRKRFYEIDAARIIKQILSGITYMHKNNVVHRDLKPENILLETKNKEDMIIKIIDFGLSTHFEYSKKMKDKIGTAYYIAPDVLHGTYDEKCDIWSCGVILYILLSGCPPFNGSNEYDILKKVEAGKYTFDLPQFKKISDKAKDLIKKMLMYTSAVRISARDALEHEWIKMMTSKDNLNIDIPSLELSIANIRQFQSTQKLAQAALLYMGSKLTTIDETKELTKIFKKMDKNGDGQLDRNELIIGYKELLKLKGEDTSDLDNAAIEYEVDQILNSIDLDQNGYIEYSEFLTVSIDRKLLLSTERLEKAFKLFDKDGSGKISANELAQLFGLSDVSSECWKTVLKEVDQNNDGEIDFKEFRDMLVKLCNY

Sequence of L-lactate dehydrogenase (Plasmodium falciparum (isolate CDC / Honduras)) (Q27743 whole entry, looked up): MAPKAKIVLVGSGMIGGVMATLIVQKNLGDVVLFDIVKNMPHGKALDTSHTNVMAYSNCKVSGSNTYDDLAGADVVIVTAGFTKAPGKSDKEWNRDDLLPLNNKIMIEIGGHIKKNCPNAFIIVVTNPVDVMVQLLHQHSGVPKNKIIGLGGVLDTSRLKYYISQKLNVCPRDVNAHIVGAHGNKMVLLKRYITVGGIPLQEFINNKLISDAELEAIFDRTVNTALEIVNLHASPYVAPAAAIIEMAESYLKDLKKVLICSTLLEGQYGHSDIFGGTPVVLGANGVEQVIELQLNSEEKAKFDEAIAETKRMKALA
Sequence of Protein kinase 7 (PK7), Plasmodium falciparum 3D7 (PF3D7_0213400) (Q7YTF7 1-343): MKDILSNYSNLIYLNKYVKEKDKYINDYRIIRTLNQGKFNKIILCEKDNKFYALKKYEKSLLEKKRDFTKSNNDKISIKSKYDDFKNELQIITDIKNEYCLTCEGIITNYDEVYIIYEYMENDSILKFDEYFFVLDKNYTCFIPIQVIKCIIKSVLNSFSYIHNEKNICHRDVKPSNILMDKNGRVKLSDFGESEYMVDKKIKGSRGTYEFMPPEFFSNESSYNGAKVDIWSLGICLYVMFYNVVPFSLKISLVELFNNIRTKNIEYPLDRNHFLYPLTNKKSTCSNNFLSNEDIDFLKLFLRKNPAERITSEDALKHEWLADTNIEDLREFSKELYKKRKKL
Sequence of Plasmodium falciparum protein kinase 6 (PK6, PF3D7_1337100) (Q8IDW1 1-305): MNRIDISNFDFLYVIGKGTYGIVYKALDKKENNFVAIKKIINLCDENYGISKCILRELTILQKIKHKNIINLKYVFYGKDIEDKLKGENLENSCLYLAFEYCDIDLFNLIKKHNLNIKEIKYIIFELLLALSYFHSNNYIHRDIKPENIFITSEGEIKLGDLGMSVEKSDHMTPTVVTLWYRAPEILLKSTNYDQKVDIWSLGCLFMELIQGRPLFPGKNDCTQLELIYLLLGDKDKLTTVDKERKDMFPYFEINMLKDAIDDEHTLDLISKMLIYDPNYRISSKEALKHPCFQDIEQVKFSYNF
Sequence of Calcium-dependent protein kinase 1 (Plasmodium falciparum (isolate 3D7)) (P62344 whole entry, looked up): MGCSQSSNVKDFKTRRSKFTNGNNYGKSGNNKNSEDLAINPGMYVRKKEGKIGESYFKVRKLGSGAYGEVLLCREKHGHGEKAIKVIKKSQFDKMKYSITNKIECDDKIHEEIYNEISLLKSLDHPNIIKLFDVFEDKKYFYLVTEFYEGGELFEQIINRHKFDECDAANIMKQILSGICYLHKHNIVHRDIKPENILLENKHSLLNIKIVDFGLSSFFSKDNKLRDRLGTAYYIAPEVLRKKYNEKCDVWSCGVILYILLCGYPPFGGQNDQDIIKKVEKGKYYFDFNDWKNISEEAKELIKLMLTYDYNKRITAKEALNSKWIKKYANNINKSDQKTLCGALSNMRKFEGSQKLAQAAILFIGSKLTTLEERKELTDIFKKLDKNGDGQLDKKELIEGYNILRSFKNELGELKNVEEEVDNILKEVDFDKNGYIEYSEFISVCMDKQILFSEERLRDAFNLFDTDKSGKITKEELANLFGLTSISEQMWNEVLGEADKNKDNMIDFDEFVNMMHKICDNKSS

Row | Compound | growth inhibition [1] | inhibition [2] | inhibition [3] | growth inhibition [4] | outcome [5] | outcome [6] | outcome [7] | outcome [8]
1 | Cc1ccc(NC(=O)c2ccc(NCCCN3CC(C)CC(C)C3)c([N+](=O)[O-])c2)cc1F (stereo not drawn) | 85% (active) | 18% | -8% | 101% (active) | inactive | inactive | inactive | inactive
2 | O=C(NCCCCN1CCC(c2ccc3ccccc3c2O)CC1)c1ccc(-c2ccc(Cl)cc2)cc1 | 99% (active) | 84% (active) | -2% | 101% (active) | inactive | inactive | inactive | inactive
3 | O=C(Cn1c2ccccc2c(=O)c2ccc(Cl)cc21)Nc1ccc(C(F)(F)F)cc1 | 100% (active) | 30% | -3% | 99% (active) | inactive | inactive | inactive | inactive
4 | N#Cc1cccc(C(=O)Nc2cccc(-c3ccc(C(=O)NCCCN4CCOCC4)cc3)c2)c1 | 21% | 21% | -8% | 96% (active) | inactive | inactive | inactive | inactive
5 | Cc1cccc(C(=O)NC(NC(=S)Nc2ccc([N+](=O)[O-])cc2)C(Cl)(Cl)Cl)c1 (stereo not drawn) | 66% (active) | 14% | -2% | 96% (active) | inactive | inactive | inactive | inactive
6 | O=C(CSc1n[nH]c(-c2ccccc2Br)n1)c1c[nH]c2ccccc12 | 95% (active) | 7% | -6% | 100% (active) | inactive | inactive | inactive | inactive
7 | COc1ccc2ncc(F)c(CCN3C[C@H](CNCc4ccc(F)cc4)[C@H](O)C3)c2n1 | 21% | 38% | -1% | 93% (active) | inactive | inactive | inactive | inactive
8 | CCOc1ccccc1C=CC(=O)Nc1ccc2nc(N3CCN(C)CC3)cc(C)c2c1 | 91% (active) | 16% | -1% | 102% (active) | inactive | inactive | inactive | inactive
9 | Cc1c(C(=O)N2CCCC(C(F)(F)F)C2)sc2cccc(F)c12 (stereo not drawn) | 89% (active) | -4% | 1% | 99% (active) | inactive | inactive | inactive | inactive
10 | COc1ccc2cc(C(=O)Nc3ccc4c(c3)CCN(C3CCC3)CC4)ccc2c1 | 9% | 34% | 2% | 101% (active) | inactive | inactive | inactive | inactive
11 | COc1ccc(-c2ccc(NC(=O)c3ccc(Cl)cc3)cc2)cc1CN1CCCN(C)CC1 | 61% (active) | 27% | 2% | 93% (active) | inactive | inactive | inactive | inactive
12 | O=C(Nc1ccc(Cl)c(C(F)(F)F)c1)Nc1ccc(Cl)c(C(F)(F)F)c1 | 96% (active) | 1% | 6% | 94% (active) | inactive | inactive | inactive | inactive
13 | Cc1noc(C)c1-c1ccc2c(Nc3ccc([N+](=O)[O-])cc3)c(C(N)=O)cnc2c1 | 98% (active) | 4% | 4% | 100% (active) | inactive | inactive | inactive | inactive
14 | C#CCN(Cc1ccc2nc(N)[nH]c(=O)c2c1)c1ccc(C(=O)N[C@@H](CCC(=O)O)C(=O)O)cc1 | 96% (active) | 45% | 3% | 95% (active) | inactive | inactive | inactive | inactive
15 | CN(Cc1ccc(-c2ccc(C(F)(F)F)cc2)cc1)C(=O)Cn1c(CCc2cccc(F)c2F)cc(=O)c2ccc(OCCCN3CCCCC3)cc21 | 90% (active) | 79% (active) | 5% | 103% (active) | inactive | inactive | inactive | inactive
16 | CCc1ccc(NC(=O)c2ccc(CN3CCCN(Cc4cccs4)CC3)cc2)cc1 | -1% | 57% (active) | 0% | 87% (active) | inactive | inactive | inactive | inactive
17 | CC(CCc1ccccc1)NCC(O)c1cccc([N+](=O)[O-])c1 (stereo not drawn) | 98% (active) | -2% | 1% | 97% (active) | inactive | inactive | inactive | inactive
18 | COc1ccc(-c2cnc3[nH]cc(-c4ccc(CCC(=O)O)cc4)c3c2)cn1 | 95% (active) | 25% | -5% | 98% (active) | inactive | inactive | inactive | inactive
19 | CN(Cc1cccc(C#N)c1)C1CCN(c2cc(NC(=O)c3ccc(F)cc3)ccn2)CC1 | 23% | 4% | -1% | 97% (active) | inactive | inactive | inactive | inactive
20 | CN(Cc1ccc(C#N)cc1)C1CCN(c2cc(NC(=O)c3ccc(F)cc3)ccn2)CC1 | 10% | 24% | -5% | 86% (active) | inactive | inactive | inactive | inactive
21 | CC(C)CCNCc1ccc(OCc2ccccc2COc2ccc(CNCCC(C)C)cc2I)c(I)c1 | 78% (active) | 99% (active) | 0% | 101% (active) | inactive | inactive | inactive | inactive

Row | Compound | growth inhibition [1] | inhibition [2] | inhibition [3] | growth inhibition [4] | outcome [5] | outcome [6] | outcome [7] | outcome [8]
22 | O=S1(=O)NC2(CCN(CCc3ccc(Cl)cc3)CC2)Nc2cc(F)cc(F)c21 | 5% | 7% | -1% | 86% (active) | inactive | inactive | inactive | inactive
23 | Cc1cc(N2CCCC2)nc(Nc2ccc(NC(=O)c3ccccc3)cc2)n1 | 65% (active) | 26% | -3% | 100% (active) | inactive | inactive | inactive | inactive
24 | CC(=O)Nc1cccc(C(=O)Nc2cccc(-c3ccc(-c4nc5ccc(C(F)(F)F)cc5[nH]4)s3)c2)c1 | 46% | 80% (active) | -3% | 98% (active) | inactive | inactive | inactive | inactive
25 | CCCCc1ccc(-c2nc(NC(=O)Nc3nc(-c4ccccc4)[nH]c3C(=O)OCC)c(C(=O)OCC)[nH]2)cc1 | 26% | 0% | -4% | 95% (active) | inactive | inactive | inactive | inactive
26 | O=S(=O)(NCCN1CCCC1)c1ccc(-c2ccc(CNC3Cc4ccccc4C3)cc2)s1 | 97% (active) | 47% | -2% | 100% (active) | inactive | inactive | inactive | inactive
27 | CCC1N=C(N)N=C(N)N1OCc1cccc2ccccc12 (stereo not drawn) | 1% | 66% (active) | -4% | 93% (active) | inactive | inactive | inactive | inactive
28 | CC(=O)Nc1ccc2[nH]cc(C3CCN(CCC4CCN(C(=O)/C=C/c5ccc(Cl)c(Cl)c5)CC4)CC3)c2c1 | 7% | 13% | 4% | 95% (active) | inactive | inactive | inactive | inactive
29 | COc1ccc(OCCCN2CCCCC2)cc1S(=O)(=O)c1ccc(OCc2ccc(C(F)(F)F)cc2)cc1 | 8% | 52% (active) | -2% | 94% (active) | inactive | inactive | inactive | inactive
30 | CNC(=S)NN=C(C)c1ccccn1 | 99% (active) | 64% (active) | -4% | 98% (active) | inactive | inactive | inactive | inactive
31 | CN1CCN(CCNc2c3ccccc3nc3ccc4ccccc4c23)CC1 | 99% (active) | 22% | -6% | 99% (active) | inactive | inactive | inactive | inactive
32 | O=C(Nc1nc2cc(S(=O)(=O)NCCc3ccc(F)cc3)ccc2n1CCCn1ccnc1)c1ccc(Cl)cc1 | 55% (active) | 18% | 3% | 100% (active) | inactive | inactive | inactive | inactive
33 | CCCCCN1CCCCC(NS(=O)(=O)c2ccc(C(=O)Nc3cccc(C(F)(F)F)c3)cc2)C1 (stereo not drawn) | 2% | 14% | -2% | 93% (active) | inactive | inactive | inactive | inactive
34 | COc1ccc(-c2cc(C(=O)N[C@@H](CC3CCCCC3)C(=O)NC3CCCc4ccccc43)ccc2O)cc1 (stereo partly drawn) | 97% (active) | 7% | -1% | 98% (active) | inactive | inactive | inactive | inactive
35 | CC(C)CCN1CCCN(Cc2cccc(NC(=O)c3cc4ccccc4s3)c2)CC1 | 8% | 34% | 1% | 96% (active) | inactive | inactive | inactive | inactive
36 | Cc1cc(NN=Cc2ccccc2F)c2ccccc2n1 | 81% (active) | 14% | 1% | 101% (active) | inactive | inactive | inactive | inactive
37 | COc1ccccc1N1CCN(c2cccc3c2nc(-c2cncc(C#N)c2)n3CCNCc2ccccc2)CC1 | 81% (active) | -8% | 3% | 101% (active) | inactive | inactive | inactive | inactive
38 | CCc1c(CCNCCCCCCNCCc2ccc3c(c2C)OCO3)ccc2c1OCO2 | 7% | 59% (active) | 7% | 101% (active) | inactive | inactive | inactive | inactive
39 | CCc1cc([C@H]2O[C@@H](n3cnc4c(NCC(c5ccccc5)c5ccccc5)nc(NCCNc5ccccn5)nc43)[C@H](O)[C@@H]2O)on1 | 32% | 14% | -9% | 94% (active) | inactive | inactive | inactive | inactive
40 | O=C(Nc1ccncc1)c1cc(C(=O)Nc2ccncc2)cc([N+](=O)[O-])c1 | 50% (active) | 1% | -3% | 100% (active) | inactive | inactive | inactive | inactive
41 | COc1ccc2nccc(N3CCC(NCCNCc4ccc5c(n4)NC(=O)CO5)C3)c2n1 (stereo not drawn) | 47% | 0% | 3% | 100% (active) | inactive | inactive | inactive | inactive
